An excerpt weighted towards active compounds, which were near 2% of everything screened.
NPSR antag: qHTS Assay for Antagonists of the Neuropeptide S Receptor: cAMP Signal Transduction; CHO-NPSR cells, cAMP TR-FRET, antagonist mode; Q6W5P4; Potency, µM (titrated, usually from 38.3 µM), without a hit: at the highest dose activity change, negative = inhibition, most hits filed as inhibitors; 220,000 compounds, 1% hits; also: potency is read from the fitted curve at half-maximal effect; % is scaled to controls: 0 for no effect and ±100 for the full control effect; nearly all actives have a fitted effect of over 50% in size
Target sequence (Q6W5P4 whole entry, looked up): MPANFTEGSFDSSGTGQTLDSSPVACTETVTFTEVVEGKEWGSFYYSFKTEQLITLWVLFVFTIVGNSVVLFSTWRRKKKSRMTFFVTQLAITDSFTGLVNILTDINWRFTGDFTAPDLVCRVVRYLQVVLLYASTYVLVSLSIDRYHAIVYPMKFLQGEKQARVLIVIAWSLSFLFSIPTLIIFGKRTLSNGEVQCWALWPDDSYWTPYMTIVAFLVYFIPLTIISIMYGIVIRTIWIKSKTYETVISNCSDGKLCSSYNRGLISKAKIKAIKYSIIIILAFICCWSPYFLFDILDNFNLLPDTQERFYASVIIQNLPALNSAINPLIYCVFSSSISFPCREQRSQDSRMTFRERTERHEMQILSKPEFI
IL-2 act: qHTS of IL-2 Activators; AID 652025, 2013; activation, % (series mostly up to about 46 µM); IL-2 activation reporter assay, cell-based qHTS; stimulated with anti-CD3/CD4/CD28 beads; in transgenic mouse T cells; 360,000 compounds, 0.065% hits; in the data active = activation above about 50%; inconclusive = mostly about 30% to 49%; also: 0% is about no effect
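First, unstimulated transgenic mouse T cells were exposed to compound for 60 min. Next, anti-CD3/anti-CD4-coated beads with anti-CD28 were added. Finally, after 18 h at 37 degrees C, EGFP and DsRed were imaged.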
PKM2 act: qHTS Assay for Activators of Human Muscle isoform 2 Pyruvate Kinase. Pyruvate kinase PKM (Homo sapiens), P14618. purified PKM2, Kinase-Glo ATP luminescence, activation; response scale: 0% is enzyme alone, no compound. Potency, µM (series often up to 57.5 µM), for inactives: at the highest dose activation, most hits filed as activators. 260,000 compounds, 0.34% hits; also: potency is read from the fitted curve at half-maximal effect; % is scaled to controls: 0 for no effect and ±100 for the full control effect; nearly all actives have a fitted effect of over 55% in size
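ATP formation by purified human PK-M2, quantified via coupled luciferase luminescence after 1 h at room temperature with 0.1 mM ADP and 0.5 mM PEP final.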
ClpP mod: qHTS Assay for Activators of ClpP | purified B. subtilis ClpP, FRET peptide cleavage, 20 min | Potency, µM (titrated, usually from 57.5 µM), without a hit: top-dose activity change, negative = active | 340,000 compounds, 1.9% hits; active = well fitted falling curve with a large enough effect; inconclusive = small, poorly fitted or top-dose-only effect; inactive = no such curve, though single readings can be large or run the other way; also: potency is read from the fitted curve at half-maximal effect; the source files actives as falling curves though it sought activators and does not explain the sign; nearly all actives have a fitted effect of over 65% in size
Target sequence (P80244 whole entry, looked up): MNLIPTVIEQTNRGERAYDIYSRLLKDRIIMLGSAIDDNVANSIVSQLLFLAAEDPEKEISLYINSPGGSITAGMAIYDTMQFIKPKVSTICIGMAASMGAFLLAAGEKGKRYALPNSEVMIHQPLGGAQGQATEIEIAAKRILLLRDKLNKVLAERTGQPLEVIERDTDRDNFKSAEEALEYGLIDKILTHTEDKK
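FRET quenching reversal measured ClpP activation: 10 microg/mL B. subtilis ClpP at pH 8 with the FRET-FV decapeptide, read at 430 nm after 320 nm excitation. The 20-min minus 0-min signal was scaled between DMSO/no-enzyme wells and ADEP (5.8 microM final).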
HeLa viability: Secondary assay for Activators of Human Pyruvate Kinase M2 isoform - Cell Titer Glo cytotoxicity assay | shares compounds with PKM2 act | HeLa viability, CellTiter-Glo ATP luminescence, 24 h | activity change, negative = cytotoxicity, % at 57.5 µM | 230 tested, under 10 active; also: % of control where 0% means no effect
ClpP validation: qHTS Assay for Activators of ClpP: Hit Validation of Inhibitors | Potency, µM (series often up to 57.5 µM), inactives show top-dose activity change, negative = inhibition, usual class: inhibitors | shares compounds with ClpP mod | AID 743245, 2014 | purified B. subtilis ClpP, FRET-FV substrate cleavage, 20 min | 470 compounds, 40% hits; also: potency is read from the fitted curve at half-maximal effect; % is scaled to controls: 0 for no effect and ±100 for the full control effect; nearly all actives have a fitted effect of over 70% in size
The depositor's hits bear a star; [ ] = remark or other dose. Unless noted, calls follow the shape of the dose curve; as a rule, active = well fitted curve in the direction sought with a large enough effect; inconclusive = small, poorly fitted or top-dose-only effect, or another doubt; inactive = no such curve, though single readings can be large; an effect the other way counts as inactive or inconclusive.

For CCc1n[nH]c2c1/C(=N\O)CC(c1ccccc1)C2 (stereo not drawn) the results were NPSR antag -8.3%[46.1 µM], IL-2 act -2.2, PKM2 act -0.8% and ClpP mod -0.5%.
For COc1ccc(C(=O)/C=C/C(=O)N(CC(=O)NC2CCCCC2)Cc2ccccc2)c(O)c1 the results were NPSR antag inconclusive, IL-2 act -0.4, PKM2 act 3.55µM* and HeLa viability inconclusive.
Screening CC1CCN(C(=O)c2ccc(N3CCOCC3)c([N+](=O)[O-])c2)CC1 returned IL-2 act 0.8 and ClpP mod 0.4%.
For CCOc1cc(/C=C2\SC(=S)N(Nc3ccccc3)C2=O)ccc1O the results were NPSR antag inconclusive, IL-2 act -0.1, PKM2 act -2.9% and ClpP mod -1.9%.
Screening Fc1cc(F)c2nc(Nc3nc4cc5c(cc4s3)OCO5)sc2c1 returned NPSR antag 1.0%, IL-2 act -0.6, PKM2 act inconclusive, ClpP mod 8.91µM* and ClpP validation inconclusive.
For Cc1cc(-c2ccccc2)c2nncn2n1 the results were NPSR antag 4.9%[46.1 µM], IL-2 act 2.4, PKM2 act -2.1%, ClpP mod 7.94µM* and ClpP validation 21.7µM*.
Screening O=C(CCc1ccc(S(=O)(=O)N2CCOCC2)cc1)N1CCc2ccccc2C1 returned NPSR antag 2.2%, IL-2 act 0.8, PKM2 act -4.0%, ClpP mod 423.8% and ClpP validation -0.3%.
Screening CC(Sc1ncc(C#N)c(N)n1)C(=O)Nc1ccccc1 (stereo not drawn) returned NPSR antag -12.2%[46.1 µM], IL-2 act -0.9, PKM2 act 4.47µM*, ClpP mod -0.7% and HeLa viability -0.8.
`CCOC(=O)C1=NOC2C3CC(C12)C1C(=O)N(CCc2ccc(OC)c(OC)c2)C(=O)C31` (stereo not drawn) gave NPSR antag 11.6%, IL-2 act -3.5, PKM2 act 1.5% and ClpP mod -0.1%.
For NC(=O)c1ccc2c(c1)OCCO2 the results were NPSR antag 5.7%[46.1 µM], IL-2 act -0.4, PKM2 act -2.8%, ClpP mod 30.7% and ClpP validation -2.1%.
COC(=O)C1=C(C)NC(C)=C(C(=O)OC)C1C(=O)OCC(=O)c1ccc(Br)cc1 was read as IL-2 act 0.9 and ClpP mod -3.7%.
`O=C(CSc1nnnn1-c1ccc(O)cc1)NC1CCCCC1` gave IL-2 act -0.2.
Cc1ccc(S(=O)(=O)CCC(=O)Nc2nnc(-c3cccs3)o2)cc1 was read as IL-2 act -0.8 and ClpP mod inconclusive.
Cc1ccc(C(=O)Nc2cccc(-c3nc4ccccc4o3)c2)c(Cl)c1 was read as ClpP mod 75.8% and ClpP validation inconclusive.
Screening O=C(NCCc1ccccc1)c1ccc(Nc2nc3ccccc3n3nnnc23)cc1 returned ClpP mod 293.7% and ClpP validation inconclusive.
O=c1c2ccccc2sn1-c1ccc(S(=O)(=O)N2CCCC2)cc1 was read as NPSR antag -10.2%[46.1 µM], IL-2 act -1.6, PKM2 act 1.41µM*, ClpP mod -2.8% and HeLa viability 0.0.
Screening O=c1c(-c2cc3ccccc3[nH]2)nc2ccccc2n1C(CCc1ccccc1)c1nc2ccccc2[nH]1 (stereo not drawn) returned IL-2 act -0.9, ClpP mod 32.1% and ClpP validation 7.3%.
Screening Cc1cc[n+](-c2nc3ccccc3nc2[N-]S(=O)(=O)c2ccccc2)cc1 returned NPSR antag 0.9%[46.1 µM], IL-2 act -1.2, PKM2 act 12.3% and ClpP mod -2.0%.
`CC(=O)Nc1ccc2c(c1)nc1n2CCSC1` gave NPSR antag -10.5%[46.1 µM], IL-2 act -3.2, PKM2 act -1.8%, ClpP mod 40.1% and ClpP validation -0.9%.
For CCc1ccc(CNC(=O)Cc2c(C(=O)O)c(C)cn2C)cc1 the results were ClpP mod 0.3%.
Screening O=S(=O)(NCCCCCNS(=O)(=O)c1ccccc1)c1ccccc1 returned NPSR antag -14.0%[46.1 µM], IL-2 act -0.7, PKM2 act 1.41µM*, ClpP mod -1.0% and HeLa viability -8.1.
Screening COc1ccc(N2C(=O)NC3CC2(C)Oc2ccc(Br)cc23)cc1OC (stereo not drawn) returned NPSR antag -4.2%[46.1 µM], IL-2 act -0.9, PKM2 act -1.5%, ClpP mod 176.9% and ClpP validation 0.2%.
For O=[N+]([O-])c1ccc(O)c(C=Nc2ccc3nc(-c4ccccc4)[nH]c3c2)c1 the results were NPSR antag -19.7%, IL-2 act 1.7, PKM2 act -16.4% and ClpP mod 96.0%.
`CCOc1ccccc1NC(=S)Nc1ncccc1C` gave NPSR antag -29.6%[46.1 µM], IL-2 act 0.0, PKM2 act 2.8% and ClpP mod -2.8%.
O=C(Nc1ccc2ccccc2c1)C(c1ccccc1)n1c(=O)c(-c2cc3ccccc3[nH]2)nc2ccccc21 (stereo not drawn) was read as IL-2 act 0.9, ClpP mod 49.9% and ClpP validation 12.7%.
For Cc1ccc(NS(=O)(=O)c2ccc3oc(=O)ccc3c2)cc1Cl the results were IL-2 act 0.4, PKM2 act 1µM*, ClpP mod -1.1% and HeLa viability -3.6.
Screening COc1ccc(Br)cc1S(=O)(=O)Nc1ncccc1C returned NPSR antag -8.8%, IL-2 act -0.4, PKM2 act 6.31µM*, ClpP mod -20.9% and HeLa viability -0.1.
`CCn1c(SCC(=O)NCC2CCCO2)nnc1-c1ccccc1OC` (stereo not drawn) gave IL-2 act 0.3 and ClpP mod -0.1%.
`COc1ccc(F)c(CN(C)CC2CCCN(CCc3ccc(F)cc3)C2)c1` (stereo not drawn) gave IL-2 act 0.6 and PKM2 act 0.4%[11.5 µM].
O=c1[nH]c2cc(Cl)ccc2c(O)c1-c1ccc(Oc2ccccc2)cc1 was read as NPSR antag -10.9%[46.1 µM] and ClpP validation -15.1%.

Source: PubChem (National Center for Advancing Translational Sciences (NCATS))
